Data from PubChem BioAssay (NCATS).
Records with an inconclusive call do not appear. Calls of active or inactive are those of the source. Calls follow the shape of the dose curve; as a rule, active = well fitted inhibition curve with a large enough effect; inconclusive = small, poorly fitted or top-dose-only effect; inactive = flat fitted curve, though single readings scatter.

Biological target: Luciferin 4-monooxygenase (Photinus pyralis) (UniProt P08659)
Test: Biochemical firefly luciferase enzyme assay for NPC (AID 624030);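 also: purified P. pyralis luciferase at 10 nM with luciferin and ATP substrate; 0% = DMSO and -100% = full luciferase inhibition by PTC124 control; nearly all actives have a fitted effect of over 70% in size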
Details: purified P. pyralis luciferase, luminescence, 5 min; series mostly up to 58.6 µM; activity change, negative = inhibition: at the top concentration
Summary of the method: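 Purified P. pyralis luciferase at 10 nM in 50 mM Tris Acetate (final), luminescence read within 5 minutes of enzyme addition to compounds. Activity normalised to PTC124 versus DMSO; concentration-response curves classed by r2, magnitude and activity.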

Chain of Luciferin 4-monooxygenase (Photinus pyralis) (P08659 whole entry, looked up): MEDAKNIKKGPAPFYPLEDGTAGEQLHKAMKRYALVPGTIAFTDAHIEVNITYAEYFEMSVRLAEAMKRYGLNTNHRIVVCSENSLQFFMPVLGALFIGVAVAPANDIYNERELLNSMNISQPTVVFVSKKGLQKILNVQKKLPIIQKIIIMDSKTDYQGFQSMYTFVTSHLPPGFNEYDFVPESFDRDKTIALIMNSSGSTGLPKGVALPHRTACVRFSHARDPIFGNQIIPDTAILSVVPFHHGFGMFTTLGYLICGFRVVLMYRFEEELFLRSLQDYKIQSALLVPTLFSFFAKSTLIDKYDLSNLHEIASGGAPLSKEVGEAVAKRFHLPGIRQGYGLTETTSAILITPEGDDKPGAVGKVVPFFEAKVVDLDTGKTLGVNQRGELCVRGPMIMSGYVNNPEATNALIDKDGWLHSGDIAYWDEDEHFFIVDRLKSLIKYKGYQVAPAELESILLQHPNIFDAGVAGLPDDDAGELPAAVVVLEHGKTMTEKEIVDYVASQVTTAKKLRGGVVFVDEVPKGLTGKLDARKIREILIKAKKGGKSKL

Activity change, negative = inhibition, inactive:
C#CC1(OC(C)=O)CCC2C3CCC4=CC(OC(C)=O)CCC4C3CCC21C (stereo not given) -5.11%
CN1C2CCC1CC(NC(=O)n1c(=O)[nH]c3ccccc31)C2 (stereo not given) -1.13%
COC1=C(C(=O)O)N2C(=O)[C@@H](NC(=O)C(N)C3C=CCC=C3)[C@H]2SC1 (stereo not given in full) -1.33%
C/C=C1\NC(=O)[C@H]2CSSCC/C=C\[C@H](CC(=O)N[C@H](C(C)C)C(=O)N2)OC(=O)C(C(C)C)NC1=O (stereo not given in full) -3.53%
CCCN(CC)[C@@H](CC)C(=O)Nc1c(C)cccc1C -2.8%
CC(=O)SC1CC2=CC(=O)CCC2(C)C2CCC3(C)C(CCC34CCC(=O)O4)C12 (stereo not given) -6.55%
O=C1C=C(CO)OCC1=O 0.441%
CO/N=C(\C(=O)N[C@@H]1C(=O)N2C(C(=O)OCOC(=O)C(C)(C)C)=C(C)CS[C@H]12)c1csc(N)n1 1.8%
CC(=O)O[C@H]1CC[C@@]2(C)C(=CCC3C2CC[C@]2(C)C(c4cccnc4)=CCC32)C1 (stereo not given in full) 2.55%
CCN(CC)CCOc1ccc(/C(=C(/Cl)c2ccccc2)c2ccccc2)cc1 6.1%
C[N+](C)(C)CCOP(=O)(O)OP(=O)([O-])OCC1OC(n2ccc(N)nc2=O)[C@H](O)[C@@H]1O (stereo not given in full) -4.62%
CC1(C)S[C@@H]2[C@H](NC(=O)[C@H](N)c3ccccc3)C(=O)N2[C@@H]1C(=O)OCOC(=O)[C@@H]1N2C(=O)C[C@@H]2S(O)(O)C1(C)C -4.12%
CN1CC[C@H](c2c(O)cc(O)c3c(=O)cc(-c4ccccc4Cl)oc23)[C@@H](O)C1 -13.6%
CN(Cc1ccc(C(C)(C)C)cc1)c1cccc2ccccc12 -0.503%
CC(=O)C[C@H]1[C@H](O[C@H]2[C@H](OC(C)C(=O)N[C@@H](C)C(=O)N[C@H](CCC(=O)N[C@@H](CCCCN)C(=O)N[C@H](C)C(=O)O)C(N)=O)[C@@H](NC(=O)O)C(O)O[C@@H]2CO)O[C@H](CO)[C@@H](O)[C@@H]1O (stereo not given in full) 14.9%
C/C(=C(\CCO)SSCC1CCCO1)N(C=O)Cc1cnc(C)nc1N (stereo not given) 2.26%
CSCC[C@H](NC(=O)[C@@H](Cc1ccc(O[S+](=O)([O-])O)cc1)NC(=O)[C@H](N)CC(=O)O)C(=O)NCC(=O)N[C@@H](Cc1c[nH]c2ccccc12)C(=O)N[C@H](CCSC)C(=O)N[C@H](CC(=O)O)C(=O)N[C@@H](Cc1ccccc1)C(N)=O -9.06%
C=C1/C(=C\C=C2/CCC[C@@]3(C)[C@@H]([C@H](C)OCCC(C)(C)O)CC[C@@H]23)C[C@@H](O)C[C@@H]1O -8.86%
COc1cc([C@@H]2c3cc4c(cc3[C@@H](O[C@@H]3O[C@H]5CO[C@H](C)O[C@H]5[C@H](O)[C@@H]3O)[C@H]3COC(=O)[C@H]23)OCO4)cc(OC)c1OP(=O)(O)O -0.911%
CN[C@H](CC(C)C)C(=O)N[C@H]1C(=O)N[C@@H](CC(N)=O)C(=O)N[C@H]2C(=O)N[C@H]3C(=O)N[C@H](C(=O)N[C@H](C(=O)O)c4cc(O)cc(O)c4-c4cc3ccc4O)[C@H](O)c3ccc(c(Cl)c3)Oc3cc2cc(c3O[C@@H]2OC(CO)[C@@H](O)[C@H](O)[C@H]2O[C@H]2C[C@](C)(N)[C@H](O)[C@H](C)O2)Oc2ccc(cc2Cl)[C@H]1O (stereo not given in full) -5.7%
CC(C)N(Cc1ccccc1)C(C)C (tested in a mixture with another compound) 0.335%
CCC(C)C1OC2(C=CC1C)CC1CC(C/C=C(/C)C(OC3CC(OC)C(OC4CC(OC)C(NC(C)=O)C(C)O4)C(C)O3)C(C)/C=C\C=C3\COC4C(O)C(C)=CC(C(=O)O1)C34O)O2 (stereo not given) -9.07%
C[N+]1(C)CCC(OC(=O)CC(O)(c2ccccc2)C2CCCC2)C1 (stereo not given) 0.887%
O=C(CO)NCCCOc1cccc(CN2CCCCC2)c1 1.63%
CC(=O)C1(O)CCC2C3CC(C)C4=CC(=O)CCC4(C)C3CCC21C (stereo not given) -1.35%
CC[C@H]1OC(=O)[C@H](C)[C@@H](O[C@H]2C[C@@](C)(OC)[C@@H](O)[C@H](C)O2)[C@H](C)[C@@H](O[C@@H]2O[C@H](C)C[C@H](N(C)C)[C@H]2O)[C@](C)(O)C[C@@H](C)[C@@H]2N[C@@H](COCCOC)O[C@H]([C@H]2C)[C@]1(C)O -0.0397%
CC1NC(=O)C(N)CNC(=O)C(C2CCN=C(N)N2)NC(=O)/C(=C/NC(N)=O)NC(=O)C(CNC(=O)CC(N)CCCN)NC1=O (stereo not given) 9.29% [at 24.9 µM]
CC(=O)OCC(=O)C1(O)CCC2C3CCC4=CC(=O)CCC4(C)C3(F)C(O)CC21C (stereo not given) -3.24%
CO[C@@H]1[C@@H]([C@H](C)[C@@H]2O[C@@]3(CC[C@@](C)([C@H]4CC[C@@](C)([C@H]5O[C@H]([C@H]6O[C@](C)(O)[C@H](C)C[C@@H]6C)C[C@H]5O[C@H]5C[C@@H](OC)[C@H](OC)[C@@H](C)O5)O4)O3)C[C@@H](O)[C@@H]2C)O[C@@](O)(CC(=O)O)[C@H](C)[C@H]1OC -1.07%
CCCCCCCCCCCCCCCC(=O)O[C@@H]1CC(C)=C(\C=C/C(C)=C\C=C/C(C)=C\C=C\C=C(C)\C=C\C=C(C)\C=C\C2=C(C)C[C@@H](OC(=O)CCCCCCCCCCCCCCC)CC2(C)C)C(C)(C)C1 -3.65%
CC(=O)O[C@]1(C(=O)CO)[C@@H](C)C[C@H]2[C@@H]3CCC4=CC(=O)C=C[C@]4(C)[C@@]3(F)[C@@H](O)C[C@]21C 0.331%
CC(=O)CC/C=C(\C)CC/C=C(/C)CC/C=C(\C)CCC=C(C)C -0.539%
C/C=C(/CC[C@@H](C)[C@H]1CCC2C3=CC[C@H]4[C@H](C)[C@@H](O)CC[C@]4(C)C3CC[C@@]21C)C(C)C (stereo not given in full) 0.561%
CO[C@H]1[C@@H](O)[C@H](N)[C@@H](O[C@H]2O[C@@H]([C@H](C)N)CC[C@H]2N)[C@H](O)[C@@H]1N(C)C(=O)CN 10.6%
OCC1(O)OC[C@@H](O)[C@H](O)[C@@H]1O (stereo not given in full) -0.233%
CC12C=CC(=O)C=C1CCC1C2C(O)CC2(C)C1CCC2(O)C(=O)COC(=O)CCC(=O)O (stereo not given) -0.0354%
CCOC(=O)[C@H](CCc1ccccc1)NC(C)C(=O)N1CC2(CC1C(=O)O)SCCS2 (stereo not given in full) -4.85%
Fc1ccc(C2CCNCC2COc2ccc3c(c2)OCO3)cc1 (stereo not given) 8.57%
CC#CCC(C)[C@H](O)/C=C/C1[C@H](O)C[C@@H]2C/C(=C\CCCC(=O)O)C[C@H]12 (stereo not given in full) 0.3%

Potency, inactive:
NCCCCC(NC(=O)C1CCCN1C(=O)C1CSSCC(N)C(=O)NC(Cc2ccc(O)cc2)C(=O)NC(Cc2ccccc2)C(=O)NC(CCC(N)=O)C(=O)NC(CC(N)=O)C(=O)N1)C(=O)NCC(N)=O (stereo not given)
